Inconclusive results are not listed. The source made the active and inactive calls. Unless noted, the call rests on the fitted dose curve. Peptide text beside a SMILES is read from it.

Here are results for 15 compounds from PubChem BioAssay (NCATS).

Test [1] is described as follows: qHTS drug screen for cell cycle checkpoint inhibitors in PARPi-resistant BRCA-mutant ovarian cancer cell lines. (AID 1963452). To be noted: PEO1/OlaR viability, CellTiter-Glo luminescence, 96 h, stronger effect = lower value. In outline: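 PEO1, PEO4 and PEO1/OlaR ovarian cancer cells, 600 per well, exposed 96 h at 37C to a dilution series. Viability read by CellTiter-Glo luminescence, normalized to DMSO and empty wells; activity summarized as Z-AUC.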
For orientation: qHTS replaces the single test concentration by a dilution series.

Test [2] addresses Cytochrome P450 2D6 (Homo sapiens) (UniProt P10635). Description: qHTS for inhibitors of CYP2D6 against the NCATS DSHEA and TCM libraries (AID 1919972; active means well fitted curve in the direction sought with a large enough effect; an effect the other way counts as inactive or inconclusive; further: potency means the concentration at half of the fitted maximal effect). To be noted: CYP2D6 enzymatic inhibition, luminescence qHTS. Summed up:
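Luminescent P450-Glo read-out of CYP2D6 turnover of a luciferin substrate after NADPH-driven reaction of 30-45 min at room temperature. Compounds were first preincubated 15 min with enzyme at titrated concentrations; quinidine was the intraplate control.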

In test [3] the target is Cytochrome P450 2C9 (Homo sapiens) (UniProt P11712). Nature of the test: qHTS for inhibitors of CYP2C9 against the NCATS DSHEA and TCM libraries (AID 1919973; active means well fitted curve in the direction sought with a large enough effect; an effect the other way counts as inactive or inconclusive; further: potency means the concentration at half of the fitted maximal effect). To be noted: recombinant CYP2C9 enzyme activity, luminescence. An excerpt: Assay Development and Screening Technology Laboratory (ADST)
Cytochrome P450 2C9 (Homo sapiens), sequence (P11712 whole entry, looked up): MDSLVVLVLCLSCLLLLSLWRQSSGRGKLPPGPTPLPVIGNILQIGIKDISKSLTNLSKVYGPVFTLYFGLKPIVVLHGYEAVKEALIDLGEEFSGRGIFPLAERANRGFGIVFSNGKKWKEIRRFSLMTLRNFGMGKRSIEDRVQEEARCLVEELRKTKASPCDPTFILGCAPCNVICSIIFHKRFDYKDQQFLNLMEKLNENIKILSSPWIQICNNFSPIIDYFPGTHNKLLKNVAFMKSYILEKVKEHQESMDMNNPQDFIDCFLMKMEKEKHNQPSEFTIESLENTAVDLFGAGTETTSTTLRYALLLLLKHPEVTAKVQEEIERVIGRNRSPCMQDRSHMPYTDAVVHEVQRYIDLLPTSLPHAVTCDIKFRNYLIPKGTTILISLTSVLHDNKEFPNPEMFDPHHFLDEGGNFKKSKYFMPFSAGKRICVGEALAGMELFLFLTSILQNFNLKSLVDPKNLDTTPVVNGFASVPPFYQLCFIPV
National Center for Advancing Translational Sciences (NCATS), Rockville, MD
National Institute of Health (NIH), Bethesda, Maryland
Dietary Supplements and Natural Products have minor oversight of their safety and efficacy. We assembled a collection of Dietary Supplements and Natural Products (DSNP) as well as Traditional Chinese Medicinal (TCM) Plant extracts, which were screened against an in vitro panel of assays, including a liver cytochrome p450 enzyme panel, CAR/PXR signaling pathways, and P-gp transporter assays, to assess their activity. This pipeline facilitated the interrogation of Natural Product-Drug Interaction (NaPDI) through prominent metabolizing pathways. In addition, we compared the activity profiles of the DSNP/TCM substances with those of an approved drug collection. Many of the approved drugs have well-annotated mechanisms of action (MOA) while the MOAs for most of the DSNP and TCM samples remain unknown. […] Overall, we highlight four significant bioactivity profiles (measured by p-values) as examples of this prediction. […] To profile potential P-gp activity, a differential cell viability was measured against two cell lines: a parental KB-3-1 human cervical adenocarcinoma cell line and the drug-resistant subline KB-8-5-11 that overexpresses P-gp. […]
9; Read; Luminescence; ViewLux plate reader. […]

For test [4], the target named is Cytochrome P450 2C19 (Homo sapiens) (UniProt P33261). Nature of the test: qHTS for inhibitors of CYP2C19 against the NCATS DSHEA and TCM libraries (AID 1919974; active means well fitted curve in the direction sought with a large enough effect; an effect the other way counts as inactive or inconclusive;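 further: luminescence from luciferin released by CYP2C19 oxidation of a pro-luciferin substrate; potency means the concentration at half of the fitted maximal effect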). To be noted: CYP2C19 enzyme inhibition, luminescence qHTS. In outline:
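Luminescent P450-Glo format: compounds preincubated 15 min with enzyme and luciferin substrate, reaction run 30-45 min after NADPH regeneration solution. Intraplate controls: ketoconazole for CYP3A4 and CYP2C19, sulfaphenazole for CYP2C9.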

Test [5] can be described thus: KB-3-1 P-gp reporter qHTS against the NCATS DSHEA and TCM libraries (AID 1919975; active means well fitted curve in the direction sought with a large enough effect; an effect the other way counts as inactive or inconclusive; further: 0% is about no effect). The conditions noted are these: KB-3-1 parental cells, CellTiter-Glo luminescence viability, 72 h; series mostly up to 26.1 µM. In outline: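 Cell viability qHTS: 500 KB-3-1 cells/well, substances in titration, ~72 h, 37C; luminescent CellTiter-Glo read.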
Test [6] has as its target Cytochrome P450 1A2 (Homo sapiens) (UniProt P05177). Description: qHTS for inhibitors of CYPIA2 against the NCATS DSHEA and TCM libraries (AID 1919976; active means well fitted curve in the direction sought with a large enough effect; an effect the other way counts as inactive or inconclusive; further: potency means the concentration at half of the fitted maximal effect). To be noted: recombinant CYP1A2 enzyme activity, luminescence. Summed up:
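Human CYP1A2 with pro-luciferin substrate (typically 100 mM KPO4), 15 min preincubation with compound, then 1x NADPH regeneration for 30-45 min at room temperature in the dark. Luciferin quantified by luciferase luminescence; furafylline intraplate control.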

Test [7] in a line: Dual reporter qHTS for agonist of Pregnane X Receptor (hPXR) against the NCATS DSHEA and TCM libraries: Fluorescence readout (AID 1920058; active means well fitted curve in the direction sought with a large enough effect; an effect the other way counts as inactive or inconclusive; further: 0% is about no effect). To be noted: PXR dual reporter cells; series mostly up to 40 µM. Summed up: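 hPXR-Luc HepG2 cells, 2000/well in charcoal-stripped serum, attached 5 h, dosed for ~24 h at 37 °C. Fluorescence read is CellTiter-Fluor viability (Ex/Em 405/540 nm); rifampicin positive, tetraoctyl ammonium bromide (92 µM) cytotoxicity controls.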

For test [8], the target named is Nuclear receptor subfamily 1 group I member 2 (Homo sapiens) (UniProt O75469). Nature of the test: Dual reporter qHTS for agonist of Pregnane X Receptor (hPXR) against the NCATS DSHEA and TCM libraries: Luminescence readout (AID 1920059; active means well fitted curve in the direction sought with a large enough effect; an effect the other way counts as inactive or inconclusive; further: 0% is about no effect). The conditions noted are these: hPXR dual reporter cells, luciferase luminescence agonist; series mostly up to 40 µM. In outline: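 hPXR-Luc HepG2 cells, 2000/well in 5% charcoal-stripped FBS medium, attached 5 h, then exposed 24 h at 37C to compounds. Viability by CellTiter-Fluor, then luciferase luminescence with ONE-Glo.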
Nuclear receptor subfamily 1 group I member 2 (Homo sapiens), sequence (O75469 whole entry, looked up): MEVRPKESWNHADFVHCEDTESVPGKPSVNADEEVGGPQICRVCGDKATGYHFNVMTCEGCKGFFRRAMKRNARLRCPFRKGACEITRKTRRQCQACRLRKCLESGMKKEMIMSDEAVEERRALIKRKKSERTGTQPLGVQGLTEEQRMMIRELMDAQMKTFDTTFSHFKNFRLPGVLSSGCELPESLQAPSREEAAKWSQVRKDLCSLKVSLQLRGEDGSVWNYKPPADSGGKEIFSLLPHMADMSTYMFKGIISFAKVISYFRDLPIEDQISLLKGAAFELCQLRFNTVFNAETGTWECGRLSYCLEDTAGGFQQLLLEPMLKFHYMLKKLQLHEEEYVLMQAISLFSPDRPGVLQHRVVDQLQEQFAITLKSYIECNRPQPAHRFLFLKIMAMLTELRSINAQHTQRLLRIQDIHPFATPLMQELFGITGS

Test [9] shares this target. Description: Dual reporter qHTS for antagonist of Pregnane X Receptor (hPXR) against the NCATS DSHEA and TCM libraries: Luminescence Readout (AID 1920060; active means well fitted curve in the direction sought with a large enough effect; an effect the other way counts as inactive or inconclusive;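 further: HepG2 cells carrying hPXR luciferase reporter stimulated with rifampicin at 2 µM; 0% is about no effect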). To be noted: hPXR dual reporter cells, luciferase luminescence, antagonist mode; series mostly up to 40 µM. In outline: (§1)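 HepG2 hPXR-Luc, 2000 cells/well, charcoal-stripped FBS medium; 5 h attach; RIF 2 uM final; 24 h 37C/5% CO2; CellTiter-Fluor 1 h, fluor 405/540; ONE-Glo 30 min RT, lum.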

A short description of test [10]: Dual reporter qHTS for antagonist of Pregnane X Receptor (hPXR) against the NCATS DSHEA and TCM libraries: Fluorescence Readout (AID 1920061; active means well fitted curve in the direction sought with a large enough effect; an effect the other way counts as inactive or inconclusive; further: 0% is about no effect). The conditions noted are these: PXR dual reporter cells, antagonist mode; series mostly up to 40 µM. In outline: as §1
[11] abbreviates: measured here: PEO1 parental Z-AUC.

Cytochrome P450 2C19 (Homo sapiens), sequence (P33261 whole entry, looked up): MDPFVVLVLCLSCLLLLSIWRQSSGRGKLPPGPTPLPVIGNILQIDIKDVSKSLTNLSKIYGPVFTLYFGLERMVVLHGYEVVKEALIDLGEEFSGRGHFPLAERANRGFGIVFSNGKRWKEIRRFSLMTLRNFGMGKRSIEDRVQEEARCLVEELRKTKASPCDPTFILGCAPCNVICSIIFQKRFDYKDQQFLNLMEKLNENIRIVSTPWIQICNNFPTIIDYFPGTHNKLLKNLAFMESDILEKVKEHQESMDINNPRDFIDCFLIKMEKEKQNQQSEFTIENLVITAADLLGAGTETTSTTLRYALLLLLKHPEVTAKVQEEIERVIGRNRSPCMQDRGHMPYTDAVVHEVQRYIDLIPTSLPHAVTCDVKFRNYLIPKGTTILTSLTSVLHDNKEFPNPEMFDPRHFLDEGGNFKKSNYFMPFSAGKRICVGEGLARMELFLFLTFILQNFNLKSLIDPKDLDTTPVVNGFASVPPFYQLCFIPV
Cytochrome P450 2D6 (Homo sapiens), sequence (P10635 whole entry, looked up): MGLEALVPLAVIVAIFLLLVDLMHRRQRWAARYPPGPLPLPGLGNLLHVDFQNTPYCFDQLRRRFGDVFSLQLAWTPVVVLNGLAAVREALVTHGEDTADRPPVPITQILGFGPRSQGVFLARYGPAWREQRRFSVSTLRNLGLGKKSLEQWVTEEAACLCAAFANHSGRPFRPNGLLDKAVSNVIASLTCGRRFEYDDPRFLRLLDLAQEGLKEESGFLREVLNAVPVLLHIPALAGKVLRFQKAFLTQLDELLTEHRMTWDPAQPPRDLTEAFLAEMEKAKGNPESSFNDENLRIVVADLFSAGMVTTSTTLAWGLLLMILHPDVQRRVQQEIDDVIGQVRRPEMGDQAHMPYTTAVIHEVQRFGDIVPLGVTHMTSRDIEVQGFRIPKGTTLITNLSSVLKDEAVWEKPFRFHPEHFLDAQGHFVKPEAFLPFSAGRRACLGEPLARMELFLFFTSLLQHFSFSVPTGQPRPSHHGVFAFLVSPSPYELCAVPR
Cytochrome P450 1A2 (Homo sapiens), sequence (P05177 whole entry, looked up): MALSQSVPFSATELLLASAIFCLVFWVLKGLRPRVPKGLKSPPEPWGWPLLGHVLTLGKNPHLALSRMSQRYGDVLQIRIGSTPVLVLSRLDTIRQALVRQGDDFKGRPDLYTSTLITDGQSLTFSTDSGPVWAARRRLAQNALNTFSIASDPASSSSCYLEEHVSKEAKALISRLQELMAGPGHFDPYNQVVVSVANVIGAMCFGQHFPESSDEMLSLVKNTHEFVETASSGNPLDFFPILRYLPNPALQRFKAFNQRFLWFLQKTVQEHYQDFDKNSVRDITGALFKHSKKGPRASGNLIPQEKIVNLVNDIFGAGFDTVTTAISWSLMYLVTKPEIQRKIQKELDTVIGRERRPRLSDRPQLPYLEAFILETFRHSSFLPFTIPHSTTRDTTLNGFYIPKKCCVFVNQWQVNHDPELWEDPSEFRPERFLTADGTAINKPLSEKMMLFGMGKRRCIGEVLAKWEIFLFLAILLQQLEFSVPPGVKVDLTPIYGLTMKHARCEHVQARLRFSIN

Take `CC1=C(C)C(=O)C(C(CCCCCC(=O)O)c2ccccc2)=C(C)C1=O` (centres undefined): the Z-AUC in test [1] is 0.121 (inactive); in test [1] (setting [11]) it was 0.192; in test [1] (measured here: PEO4 Z-AUC), 0.237.
`N=C(N)c1ccc2cc(OC(=O)c3ccc(N=C(N)N)cc3)ccc2c1`: the Z-AUC in [1] is 0.0758 (inactive); in test [1] (setting [11]) it was 0.542; in [1] (measured here: PEO4 Z-AUC) it was 0.795.
As to `COC(=O)[C@H](Cc1ccccc1)NC(=O)[C@@H](N)CC(=O)O` (H-Asp-Phe-OMe), the Z-AUC in test [1] was 0.187 (inactive); in [1] (setting [11]), 0.0667; in test [1] (measured here: PEO4 Z-AUC), 0.437.
The matching figures for `CCc1nc(N)nc(N)c1-c1ccc(Cl)cc1`: -0.192 (inactive), -0.422 and -0.843.
Turning to `CC(=O)N1CCN(c2ccc(OC[C@H]3CO[C@](Cn4ccnc4)(c4ccc(Cl)cc4Cl)O3)cc2)CC1`, the Z-AUC was 0.477 (inactive) in test [1], 0.452 in test [1] (setting [11]) and 0.494 in test [1] (measured here: PEO4 Z-AUC).
The corresponding values for `Cc1cccc(CN2CCN(C(c3ccccc3)c3ccc(Cl)cc3)CC2)c1` (centres undefined) are -1.46 (inactive), -0.604 and -1.
For the compound `Nc1nc(Cl)nc2c1ncn2[C@H]1C[C@H](O)[C@@H](CO)O1`, the Z-AUC is -0.756 (inactive) in [1], -0.859 in test [1] (setting [11]) and -0.649 in test [1] (measured here: PEO4 Z-AUC).
For `CN1CCC(=C2c3ccccc3CCc3sccc32)CC1`, the Z-AUC is -0.614 (inactive) in test [1], -1.2 in test [1] (setting [11]) and -0.893 in test [1] (measured here: PEO4 Z-AUC).
In the case of `Cc1cc(O)c2c(c1)C(=O)c1cc(O)cc(O)c1C2=O`, the Potency in test [2] is 22.4 µM (active); in [3] it was 8.91 µM (active); in [4], 22.4 µM (active); in test [6], 8.91 µM (active). For the same compound, the outcome in [5], in [7], in test [8], in [9] and in test [10] was inactive. For the same compound, the Z-AUC is 0.333 (inactive) in test [1], 0.799 in [1] (setting [11]) and 0.55 in test [1] (measured here: PEO4 Z-AUC).
Consider `O=C(c1ccccc1)c1ccc2n1CCC2C(=O)O` (centres undefined), for which the Z-AUC is 1.02 (inactive) in test [1], 0.719 in test [1] (setting [11]) and 0.897 in test [1] (measured here: PEO4 Z-AUC).
Consider `CCN(CC)CCOc1ccc(Cc2ccccc2)cc1`, for which the Z-AUC in test [1] is 1.12 (inactive); in test [1] (setting [11]), 0.729; in [1] (measured here: PEO4 Z-AUC), 0.289.
The corresponding values for `O=C1c2ccccc2-c2n[nH]c3cccc1c23` are 0.0207 (inactive), -0.118 and 0.208.
Regarding `CN(C)C(=O)[C@H](O)[C@H](Cc1ccccc1)NC(=O)c1cc2cc(Cl)ccc2[nH]1`, the results for the Z-AUC in test [1], in test [1] (setting [11]) and in test [1] (measured here: PEO4 Z-AUC) were -0.181 (inactive), 0.139 and -0.0271, respectively.
Turning to `CCOC(=O)c1c(C)n(C)c2ccc(O)cc12`, the values for the Z-AUC in test [1], in test [1] (setting [11]) and in test [1] (measured here: PEO4 Z-AUC) were 1.13 (inactive), 0.765 and 0.891, respectively.
Turning to `CCOC(=O)C1=C[C@@H](OC(CC)CC)[C@H](NC(C)=O)[C@@H](N)C1`, the Z-AUC was 0.109 (inactive) in test [1], 0.666 in test [1] (setting [11]) and 0.833 in test [1] (measured here: PEO4 Z-AUC).
